Compound activity (PubChem BioAssay)
D1 antag: Antagonist of Human D 1 Dopamine Receptor: qHTS; D(1A) dopamine receptor (Homo sapiens), P21728; HEK293 TREx D1 cells, calcium flux, dopamine EC80; active compounds read low; activity change, negative = inhibition, % at 10 µM; 3.2% of 360,000 active; in the data active means activity change below about -30%
Target sequence (P21728 whole entry, looked up): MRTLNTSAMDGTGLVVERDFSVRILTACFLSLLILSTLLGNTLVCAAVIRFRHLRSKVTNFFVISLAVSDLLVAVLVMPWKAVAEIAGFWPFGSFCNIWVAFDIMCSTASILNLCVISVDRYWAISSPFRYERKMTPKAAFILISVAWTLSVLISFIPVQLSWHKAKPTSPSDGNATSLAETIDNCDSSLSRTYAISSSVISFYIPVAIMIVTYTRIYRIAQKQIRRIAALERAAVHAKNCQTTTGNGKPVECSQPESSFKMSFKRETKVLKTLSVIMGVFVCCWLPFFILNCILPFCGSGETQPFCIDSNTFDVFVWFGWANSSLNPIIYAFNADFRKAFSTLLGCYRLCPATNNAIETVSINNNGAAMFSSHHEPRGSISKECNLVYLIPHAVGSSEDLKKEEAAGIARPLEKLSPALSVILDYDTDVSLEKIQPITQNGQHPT
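Calcium flux readout: force-coupled, inducible Hek293 Trex D1 line, cells induced overnight at 30 C with tetracycline, dye-loaded 30–90 min at RT. Antagonism scored against EC80 dopamine challenge given 180 s after compound.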
Glioma ERSR ind: qHTS for Inducers of the Endoplasmic Reticulum Stress Response (ERSR) in Human Glioma: qHTS; U87-MG GRP78 promoter luciferase reporter, 16 h; Potency, µM, actives largely listed as activators; 0.02% of 420,000 active; AID 602332, 2012; active means well fitted activation curve with a large enough effect; further: series mostly up to about 76 µM; nearly all actives have a fitted effect of over 35% in size
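Stably transfected U87-MG human glioma cells carrying a GRP78-based luminescent sensor were seeded at 1000 cells/well, pin-dosed with compounds and incubated 16 h. Luciferase reagent was then added, and end-point luminescence was read after 10 min at room temperature.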
TRHR agonist: qHTS for Small Molecule Agonists and Allosteric Enhancers of Human TRH Receptor: Primary Screen for Agonists; 0.18% of 360,000 active; TRHR cells, calcium flux fluo-8, FDSS agonist mode; Thyrotropin-releasing hormone receptor (Homo sapiens), P34981; activation, % at 2 µM
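In this calcium-flux screen, cells bearing human TRHR are dye-loaded with fluo-8, baselined for 10 cycles, then exposed to library compounds; positive kinetic calcium responses during the agonist phase mark hits, with TRH as control.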
D1 agonist: Allosteric Agonists of the Human D1 Dopamine Receptor: qHTS. D(1A) dopamine receptor (Homo sapiens), P21728. 1% of 360,000 active. activation, % at 2 µM. HEK293 T-REx D1 cells, calcium flux, agonist mode
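Tetracycline-induced HEK293 TREx D1 cells, force-coupled to calcium signalling, were dye-loaded with a no-wash calcium kit. Compound was pin-added after a 10 s baseline. Fluorescence was read kinetically at 1 cycle/s for 180 s, with calcium rises flagged as agonism.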
TRHR PAM: qHTS for Small Molecule Agonists and Allosteric Enhancers of Human TRH Receptor: Primary Screen for Enhancers; Thyrotropin-releasing hormone receptor (Homo sapiens), P34981; TRHR cells, fluo-8 calcium fluorescence, EC20 TRH enhancement; enhancement, % at 2 µM; 0.66% of 360,000 active; in the data active means enhancement above about 30%
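Enhancer read-out: after compound pinning and an initial kinetic agonist-mode read, an EC20 of TRH (10 nM final) was injected and fluo-8 calcium signal (Ex 480/Em 530) followed at 1 s/cycle for 100 cycles in TRHR-expressing cells.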
D1 potentiator: Potentiators of Human D1 Dopamine Receptor: qHTS | D(1A) dopamine receptor (Homo sapiens), P21728 | HEK293 TREx D1 cells, calcium flux, dopamine EC20 potentiation | potentiation, % at 10 µM | 0.036% of 360,000 active | AID 504651, 2011; in the data active means potentiation above about 30%
Numbers stand for hits; - = inactive; . = not tested or not shown. A selection: hits, their analogues and other compounds. The true share with any hit is near 4%. Unless noted, no stated cut-off is given here; in the data, active means activation above about 30%; inactive means the rest.

SMILES | D1 antag | Glioma ERSR ind | TRHR agonist | D1 agonist | TRHR PAM | D1 potentiator
O=[N+]([O-])c1cc(Cl)ccc1N1CCCCC1 | - | - | - | - | - | -
COc1ccc(NC(=O)CN(c2ccccc2C)S(C)(=O)=O)c(OC)c1 | - | - | - | - | 31.3 | -
COc1ccc(C)cc1NC(=O)NC(C)c1ccncc1 (configuration not stated) | -32 | - | - | - | - | -
COc1ccc(NC(=O)CN2CCN(Cc3ccc(F)cc3)S2(=O)=O)cc1Cl | - | - | - | - | - | -
CN(C)C(=O)c1ccc(NC(=O)COc2cccc(Oc3ccccc3)c2)cc1 | - | - | - | - | - | -
COc1ccccc1-n1cnc2cc(NS(=O)(=O)c3ccc(Br)cc3)ccc21 | -38.5 | - | - | - | - | -
COc1ccc2nc(NC(=O)CSC3=NCCS3)sc2c1 | - | - | - | - | - | -
O=C(CCn1c(=O)c2cccn2c2ccc(F)cc21)NCc1ccccc1F | -69 | - | - | - | - | -
COc1cccc(/C=N/Nc2nc(C)cc(=O)[nH]2)c1OC | - | - | - | - | - | -
Cc1ccc(OCC(=O)NNC(=O)CSC(=S)N2CCCC2)cc1 | - | - | - | - | - | -
O=C(CCc1ccccc1)Nc1ccccc1[N+](=O)[O-] | -36.1 | - | - | - | - | -
OC(COc1ccc(Cl)c2ccccc12)CN1CCN(c2ccccn2)CC1 (configuration not stated) | - | - | - | - | - | -
COc1ccccc1CN1CCCC(n2cc(C(=O)N3CCCCC3)nn2)C1 (configuration not stated) | . | - | . | . | . | .
C=CCn1c(COc2ccc(F)cc2)nnc1SC(C)C(=O)NCC1CCCO1 (configuration not stated) | - | - | - | - | - | .
N#C/C(=C\c1ccc(-c2ccc(F)cc2F)o1)c1nc2ccccc2[nH]1 | - | - | 78.0 | 151.3 | - | -
COc1ccc(OCc2cc(C(=O)N3CCCCCC3)no2)c(Cl)c1 | - | - | - | - | - | -
C#CCOCCOCCOCCNc1nc(N2CCN(C(=O)[C@H](CCCCN)n3cc([C@@H](N)CO)nn3)CC2)nc(N2CCN(C(=O)[C@H](Cc3cc4ccccc4[nH]3)n3cc([C@@H](N)CO)nn3)CC2)n1 | - | . | - | - | - | -
CCCCCCCn1ccc(=N)cc1 | - | - | - | - | - | -
O=C(Nc1c2c(nn1-c1ccc(F)cc1)CS(=O)(=O)C2)C1CCCC1 | - | - | - | - | - | -
O=C(CSC(=S)N1CCCC1)N1CCN(S(=O)(=O)c2cccc([N+](=O)[O-])c2)CC1 | -33 | - | - | - | - | -
COc1cc(/C=N/NC(=O)CNC(=O)c2ccco2)ccc1O | -48 | - | - | - | - | -
O=C(Cn1c(=O)oc2cc(Cl)ccc21)Nc1cccc(C(F)(F)F)c1 | -47 | - | - | - | - | -
COc1ccccc1NC(=O)COC(=O)/C=C/c1ccccc1[N+](=O)[O-] | - | - | - | - | - | -
CCOC(=O)c1cnn(-c2ccc(NS(=O)(=O)c3ccc(Cl)cc3)cc2)c1C(F)(F)F | -62 | - | - | - | - | -
O=C(Nc1ccc(OCc2ccccc2)cc1)c1ccccc1 | - | - | - | - | - | -
SMILES | D1 antag | Glioma ERSR ind | TRHR agonist | D1 agonist | TRHR PAM | D1 potentiator
Cc1cc(/C=N/NS(=O)(=O)c2ccc(F)c(Cl)c2)no1 | - | - | - | - | - | -
CCOc1ccc(-c2nnc3ccc(SC(C)C)nn23)cc1 | -42 | - | - | - | - | -
COc1cc2[nH]c(=O)n(CCC(=O)NC3CCCC3)c(=O)c2cc1OC | - | - | - | - | - | -
COc1ccc(N2CCN(c3cc(C)nc4ccc(OC)cc34)CC2)cc1 | - | - | - | - | - | -
C#Cc1ccc([C@@H]2C=C(C(=O)O)O[C@H](OCc3ccc(CO)cc3)C2)cc1 | -39.1 | - | - | - | - | -
CN(C)c1ccc(C(=S)N2CCN(c3ccc([N+](=O)[O-])cc3)CC2)cc1 | -32 | - | - | - | - | -
CC(NC(=O)C(=O)NCCCn1ccnc1)c1ccccc1 (configuration not stated) | - | - | - | - | - | -
Fc1ccc(Nc2ncncc2-c2ccoc2)cc1 | . | - | . | . | . | .
CCN(CCNC(=O)C1CCN(Cc2nc(-c3cccc(Cl)c3)oc2C)CC1)c1ccccc1 | -43.9 | - | - | 47.4 | - | -
CCC(CC)NC(=O)COC(=O)c1cc(Br)ccc1Cl | -36 | - | - | - | - | -
CCCc1cc(=O)n2nc(N3CCC(C(=O)NCc4ccco4)CC3)sc2n1 | - | - | - | - | - | -
C=CCn1c(SCc2nc3ccccc3[nH]2)nnc1-c1cccc(OC)c1 | - | - | - | - | - | -
O=C(NCCN1C(=O)S/C(=C\c2ccc(Cl)c(Cl)c2)C1=O)c1cnccn1 | - | - | - | - | - | -
COc1ccc(/C=N/NC(=O)Cc2cccs2)cc1 | - | - | - | - | - | -
N#CC1(CCCN2CCCCC2)c2ccccc2CCc2ccccc21 | . | - | . | . | . | .
Cc1ccccc1/C=C/C1=NCCN1 | -43 | - | - | - | - | -
Cc1cccn2c(=O)c3cc(S(=O)(=O)c4ccc(Br)cc4)c(=N)n(C4CCCCC4)c3nc12 | - | - | - | - | - | -
COc1cc(OC)cc(C(=O)N[C@H](C(=O)OCC(=O)c2ccc(F)cc2)C(C)C)c1 | - | - | - | - | - | -
CC1Cc2ccccc2N1S(=O)(=O)c1cccc(C(=O)NCc2ccncc2)c1 (configuration not stated) | -54.1 | - | - | - | - | .
O=S(=O)(NCCC1=CCCCC1)c1ccc(Br)cc1 | -30 | - | - | - | - | -
CCN(CC(=O)Nc1ccc(OC)cc1)C(=O)c1cc2c(s1)CCCCC2 | - | - | - | - | - | -
Cc1ccccc1S(=O)(=O)Oc1ccccc1C(=O)Oc1ccccc1 | -31 | - | - | - | - | -
CCOC(=O)C1=C(N)n2c(s/c(=C/c3ccco3)c2=O)=C(C(=O)OC)C1c1ccco1 (configuration not stated) | - | - | - | 50 | - | -
O=c1oc2cc([N+](=O)[O-])ccc2nc1/C=C(O)/C=C/c1ccccc1 | - | . | - | - | - | -
